Measurements from PubChem BioAssay (NCI).
About 83,000 compounds went through this panel and 20% of them were active in at least one assay; those are over-represented in the sample as a whole.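 Results are percent growth after 48 hours of single-concentration exposure. 100 means growth as in untreated cells, lower positive values show inhibition; negative values down to -100 show cell death.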 Unmarked numbers belong to inactive results. The source made the active and inactive calls. The calls were made as follows: active = growth percent below 10; inactive = the rest.

Test system: MCF7 breast
Assay: NCI-60 one-dose screen, 48 h (100 = growth as untreated, 0 = no growth, -100 = all killed)
Settings: 10 µM unless noted

SMILES	growth
CC1(C)OC(=O)C(c2ccsc2)C(=O)O1	104%
C#Cc1cccc(NC(=O)c2ccc(Cl)cc2Cl)c1	90.3%
C=CCCCCCCCCCOC(C)=O	96.2%
CCN(CC)CCCC(C)Nc1ccnc(/C=C/c2ccc(Cl)cc2)c1 (stereo unspecified)	-26.6% (active)
CCOC(=O)C1OC1c1ccccc1 (stereo unspecified)	96%
Oc1ccc(N=Nc2ccc(Br)cc2)c(O)c1	15.6%
Cc1cc(C(C)(C)C)cc(C)c1Br	103%
O=C(CC(=O)c1ccccc1O)c1ccccc1	76.4%
CC(C)OC(=O)c1cc(NC(=S)OC(C)C)ccc1Cl	95.1%
O=[N+]([O-])c1ccc(CO)cc1	91.1%
Sc1ccc(Nc2c3ccccc3nc3ccccc23)cc1	71.7%
C#C[C@H]1CCCCCC1O (stereo partly specified)	107%
CCOC(=O)CCCS(C)(=O)=O	92.6%
O=C(O)COCC(=O)O	100%
[O-][N+](=Nc1cccc(Cl)c1)c1cccc(Cl)c1	27.6%
OCC(O)C(O)C(O)C(O)/C=N/O (stereo unspecified)	96.3%
CC(=O)c1ccc(C(C)(C)C)cc1	94.5%
CCN(CC)C(=O)/C=C(/C)c1ccccc1	102%
CCCCC1C(=O)N(c2ccccc2)N(c2ccccc2)C1=O	115%

SMILES	growth
O=C1C=C(Nc2ccc([N+](=O)[O-])cc2)c2ccccc2C1=O	26.5%
CCCCC(O)c1ccccc1 (stereo unspecified)	103%
CCCCCC(C)(CC(=O)O)CC(=O)O	90%
COc1cccc(/C=N/NC(=S)NC2CC3CCC2C3)c1O (stereo unspecified)	37.8%
COc1cc([C@@H]2c3cc4c(cc3[C@H](O)[C@H]3COC(=O)[C@H]23)OCO4)cc(OC)c1OC	5.76% (active)
CCCC(C)OCC(=O)O (stereo unspecified)	99.9%
C=CC[N+](C)(C)C	101%
COc1ccc(C2(O)CCCCC2)cc1	102%
S=C1CCCCCN1	99.4%
Cc1ccc(Cl)cc1N1C(=O)CC(Sc2ccccc2N)C1=O (stereo unspecified)	90.2%
CC1(C)/C(=C\CO)C2CCC1C2 (stereo unspecified)	104%
O=[N+]([O-])c1cccc(C(F)(F)F)c1	85.4%
CC(C)CCCC(=O)O	96%
NC(CSC(c1ccccc1)(c1ccccc1)c1ccccc1)C(=O)O (stereo unspecified)	2.58% (active)
c1ccc2c(N3CCCCC3)ncnc2c1	96.6%
CCCCCCCO	88.8%
CC(C(=O)O)(C1CCCCC1)C1(O)CCCCC1 (stereo unspecified)	105%
CC1(C(=O)O)NC(C(=O)O)Cc2c1[nH]c1ccccc21 (stereo unspecified)	98%
O=C(/C(=N/O)c1ccccc1)c1ccccc1	87.9%

Test system: HCT-116 colon
Assay: as above
Settings: 10 µM

SMILES	growth
CC1(C)OC(=O)C(c2ccsc2)C(=O)O1	92.1%
C#Cc1cccc(NC(=O)c2ccc(Cl)cc2Cl)c1	93.2%
C=CCCCCCCCCCOC(C)=O	110%
CCN(CC)CCCC(C)Nc1ccnc(/C=C/c2ccc(Cl)cc2)c1 (stereo unspecified)	-10.5% (active)
CCOC(=O)C1OC1c1ccccc1 (stereo unspecified)	98.6%
Oc1ccc(N=Nc2ccc(Br)cc2)c(O)c1	18.1%
Cc1cc(C(C)(C)C)cc(C)c1Br	97.6%
O=C(CC(=O)c1ccccc1O)c1ccccc1	76.6%
CC(C)OC(=O)c1cc(NC(=S)OC(C)C)ccc1Cl	72.2%
O=[N+]([O-])c1ccc(CO)cc1	101%
Sc1ccc(Nc2c3ccccc3nc3ccccc23)cc1	96.4%
C#C[C@H]1CCCCCC1O (stereo partly specified)	106%
CCOC(=O)CCCS(C)(=O)=O	110%
O=C(O)COCC(=O)O	108%
[O-][N+](=Nc1cccc(Cl)c1)c1cccc(Cl)c1	90.6%
OCC(O)C(O)C(O)C(O)/C=N/O (stereo unspecified)	91.3%
CC(=O)c1ccc(C(C)(C)C)cc1	97.5%
CCN(CC)C(=O)/C=C(/C)c1ccccc1	106%
CCCCC1C(=O)N(c2ccccc2)N(c2ccccc2)C1=O	102%

SMILES	growth
O=C1C=C(Nc2ccc([N+](=O)[O-])cc2)c2ccccc2C1=O	18%
CCCCC(O)c1ccccc1 (stereo unspecified)	108%
CCCCCC(C)(CC(=O)O)CC(=O)O	112%
COc1cccc(/C=N/NC(=S)NC2CC3CCC2C3)c1O (stereo unspecified)	24.8%
COc1cc([C@@H]2c3cc4c(cc3[C@H](O)[C@H]3COC(=O)[C@H]23)OCO4)cc(OC)c1OC	2.8% (active)
CCCC(C)OCC(=O)O (stereo unspecified)	101%
C=CC[N+](C)(C)C	104%
COc1ccc(C2(O)CCCCC2)cc1	99.1%
S=C1CCCCCN1	102%
Cc1ccc(Cl)cc1N1C(=O)CC(Sc2ccccc2N)C1=O (stereo unspecified)	111%
CC1(C)/C(=C\CO)C2CCC1C2 (stereo unspecified)	96.8%
O=[N+]([O-])c1cccc(C(F)(F)F)c1	99.1%
CC(C)CCCC(=O)O	107%
NC(CSC(c1ccccc1)(c1ccccc1)c1ccccc1)C(=O)O (stereo unspecified)	19.9%
c1ccc2c(N3CCCCC3)ncnc2c1	88.4%
CCCCCCCO	102%
CC(C(=O)O)(C1CCCCC1)C1(O)CCCCC1 (stereo unspecified)	104%
CC1(C(=O)O)NC(C(=O)O)Cc2c1[nH]c1ccccc21 (stereo unspecified)	92.6%
O=C(/C(=N/O)c1ccccc1)c1ccccc1	98%
